Assay results: PubChem BioAssay (NCI)
Compounds without any hit were thinned out: in the full panel of roughly 83,000, 20% have a hit.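 Interpretation: 100, growth as untreated; towards 0, rising growth inhibition; 0, no net growth; 0 to -100, cell death. Compounds scoring below 10 were considered active.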 A number with no mark means an inactive call. Calls of active or inactive are those of the source.

These compounds were tested on HL-60(TB) leukemia (assay: NCI-60 one-dose screen, 48 h (100 = growth as untreated, 0 = no growth, -100 = all killed)). Details: 10 µM unless noted.

SMILES | growth
COc1ccc2c(c1)c(-c1nc(-c3cn(C)c4ncccc34)cs1)cn2CCCN1CCCCC1 | 4.1% (active)
CC1OC(n2c3ccccc3c3c4c(c5c6ccccc6[nH]c5c32)C(=O)N(CCN[C@@H]2CCC[C@H]2N)C4=O)CC(O)C1O (some centres not stated) | 29.2%
O=C(Nc1ccc(Br)cc1F)c1cc(Br)ccc1O | -23.7% (active)
CC(=O)n1nc(C(=O)OC(C)(C)C)c2cc(F)c(F)cc21 | 103%
COc1cccc(-c2nc3sccn3c2-c2ccnc(NCCCNS(=O)(=O)c3cccc(F)c3)c2)c1 | -26.9% (active)
O=C(N(c1ccccc1)c1ccccc1)n1ccc2nc(Cl)nc(Cl)c21 | 49.5%
Cn1ccnc1C(=O)/C=C/c1ccc(CC(=O)Nc2cc(F)c(F)c(F)c2)cc1 | -31.2% (active)
COc1cccc2ccc(CC(O)(c3ccccc3)c3ccccc3)nc12 | 95.8%
CCOc1ccc(-c2cc(C3(S(=O)(=O)c4ccc(C)cc4)CC=CC3)on2)cc1 | 75.1%
O=C(CCC(=O)c1nc2ncccc2[nH]1)NN1C(=O)CSC1c1ccc(Cl)cc1 (configuration not stated) | 99.6%
NCCCNc1nc2ccccc2c2c(=O)c3cc(Cl)ccc3sc12 | -56.8% (active)
CC(=O)N(N=O)c1ccc([N+](=O)[O-])cc1Cl | 55.7%
COc1ccc(C2=Nn3c(nnc3-c3ccc(Cl)cc3N)SC2)cc1 | 100%
COc1cc2c(cc1OC)-c1ccc3cc4c(cc3c1N(CCCn1ccnc1)C2)OCO4 | 3.45% (active)
CCN(CC)N=Nc1nn(C(=O)Nc2ccc(Cc3ccccc3)cc2)c2ccc(Cl)cc12 | 60.4%
Cc1c(O)c(=O)ccn1C1CCC(CC2CCC(n3ccc(=O)c(O)c3C)CC2)CC1 (configuration not stated) | -0.371% (active)
CCCCOc1nc2c(C)cccc2cc1-c1cc(-c2ccc(Cl)cc2)nc(-c2ccc(Cl)cc2)c1 | 98.8%
Cc1cc(C(=O)CCCC(=O)c2cc(C)c(O)c(C)c2)cc(C)c1O | 84.6%
CNCCCOc1c(Br)cc(CCNC(=O)/C(Cc2ccc(OC)c(Br)c2)=N/O)cc1Br | 21.3%

SMILES | growth
CCC(CCNc1cc(OC)cc2cccnc12)CN1C(=O)c2ccccc2C1=O (configuration not stated) | 107%
Cc1cc(C(=O)Nc2ncnc3nc[nH]c23)no1 | 91.1%
N#Cc1c(-c2ccc(Cl)cc2)nc(N/N=C/c2cccc(Br)c2)nc1N1CCOCC1 | 40.6%
CC(=O)Nc1ccc(S(=O)(=O)N/N=C(\C)c2ccc(C)cc2C)cc1 | 86.4%
CN1CCN(Cc2ccc(C(=O)Nc3cncc(C#Cc4cnc(N)c5ccccc45)c3)cc2C(F)(F)F)CC1 | -71.5% (active)
CC1(C)N=C(N)N=C(N)N1c1cccc(CCCCc2ccccc2)c1 | -76% (active)
CC(=O)[C@H]1CC[C@]2(C)[C@@H]1CC[C@@H]1[C@@]3(C)CC(CCC#N)(CCC#N)C(=O)C(C)(C)[C@@H]3CC[C@]12C | 103%
COc1ccc(OC)c(NC2=C(SCCc3ccccc3)C(=O)c3ccccc3C2=O)c1 | 93.4%
Clc1cccc(Cl)c1CSc1nc2ccccc2n2cccc12 | 94.3%
O=P([O-])(O)OP(=O)([O-])O.[NH-][C@H]1CCCC[C@@H]1[NH-].[OH-].[OH-].[Pt+4] | 111%
Cc1c2cc[nH]c(=O)c2c(C)c2c1[nH]c1ccc(OC(=O)c3ccccc3)cc12 | 51.3%
Nc1nc(Nc2ccccc2SSc2ccccc2Nc2nc(N)nc(-c3ccc(C(F)(F)F)cc3)n2)nc(-c2ccc(C(F)(F)F)cc2)n1 | -17% (active)
CCc1c(C(=O)N[C@@H](C(=O)OCc2ccccc2)C(C)O)[nH]c2ccc(Cl)cc12 (some centres not stated) | 122%
COC(=O)c1cc(-c2ccccc2)[nH]c1N/N=C/c1c(Cl)cccc1Cl | -42.9% (active)
CNC(=O)c1cc(Oc2ccc3nc(NC(=O)Nc4ccc(CN5CCOCC5)c(C(F)(F)F)c4)sc3c2)ccn1 | 17.1%
COc1cc(NC(=O)CCSc2nc3ccc(C)cc3c(=O)n2Cc2ccccc2)cc(OC)c1OC | 116%
Clc1ccc(-c2nnc(-c3ccco3)o2)cc1 | 94.1%
NC1(C(=O)N[C@@H](CCO)c2ccc(Cl)cc2)CCN(c2ncnc3[nH]ccc23)CC1 | 60.7%
